In all, about 5,500 compounds went through this assay and about 2,000 (36%) were called active. Inconclusive results (about 18%) are left out. Rule as the data show it: active = normalized growth mostly below about 0.91 (no sharp cut-off); inconclusive = no clear call, values can overlap the other calls; inactive = mostly above about 0.92. The list shows a part of the results.
Assay: chemical genetic growth profiling, strain panel (AID 1159580);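 also: tested at 20 µM; growth read once vehicle control cultures reached saturation at 30 °C; 1 = growth at the plate median or of vehicle wells; lower values mean less growth of the strain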
Conditions: growth OD

Measured: normalized growth

O=c1c(-c2ccccc2)coc2cc(O)cc(O)c12
active: S. cerevisiae deletion strains, locus YAL013W, strain DEP1, active compounds read low 0.837 | S. cerevisiae deletion strains, locus YBR229C, strain ROT2, active compounds read low 0.853 | S. cerevisiae deletion strains, locus YCL029C, strain bik1, active compounds read low 0.636 | S. cerevisiae deletion strains, locus YDL035C, strain GPR1, active compounds read low 0.825 | S. cerevisiae deletion strains, locus YDL074C, strain BRE1, active compounds read low 0.564 | S. cerevisiae deletion strains, locus YDL101C, strain DUN1, active compounds read low 0.494 | S. cerevisiae deletion strains, locus YDL185W, strain tfp1, active compounds read low 0.332 | S. cerevisiae deletion strains, locus YDL192W, strain arf1, active compounds read low 0.781 | S. cerevisiae deletion strains, locus YDR101C, strain arx1, active compounds read low 0.758 | S. cerevisiae deletion strains, locus YDR137W, strain rgp1, active compounds read low 0.821 | S. cerevisiae deletion strains, locus YDR162C, strain NBP2, active compounds read low 0.826 | S. cerevisiae deletion strains, locus YDR318W, strain mcm21, active compounds read low 0.819 | S. cerevisiae deletion strains, locus YDR388W, active compounds read low 0.879 | S. cerevisiae deletion strains, locus YDR502C, strain sam2, active compounds read low 0.793 | S. cerevisiae deletion strains, locus YER110C, active compounds read low 0.84 | S. cerevisiae deletion strains, locus YER155C, strain BEM2, active compounds read low 0.769 | S. cerevisiae deletion strains, locus YGL078C, strain dbp3, active compounds read low 0.822 | S. cerevisiae deletion strains, locus YGL086W, strain mad1, active compounds read low 0.786 | S. cerevisiae deletion strains, locus YGL248W, strain PDE1, active compounds read low 0.744 | S. cerevisiae deletion strains, locus YGR135W, strain pre9, active compounds read low 0.727 | S. cerevisiae deletion strains, locus YGR229C, strain SMI1, active compounds read low 0.613 | S. cerevisiae deletion strains, locus YGR252W, strain gcn5, active compounds read low 0.648 | S. cerevisiae deletion strains, locus YHR030C, strain SLT2, active compounds read low 0.879 | S. cerevisiae deletion strains, locus YHR079C, strain IRE1 (second series), active compounds read low 0.739 | S. cerevisiae deletion strains, locus YHR129C, strain ARP1, active compounds read low 0.795 | S. cerevisiae deletion strains, locus YHR200W, strain rpn10, active compounds read low 0.84 | S. cerevisiae deletion strains, locus YIL066C, strain RNR3, active compounds read low 0.817 | S. cerevisiae deletion strains, locus YIL125W, strain kgd1, active compounds read low 0.755 | S. cerevisiae deletion strains, locus YIR030C, strain dcg1, active compounds read low 0.884 | S. cerevisiae deletion strains, locus YJL095W, strain BCK1, active compounds read low 0.447 | S. cerevisiae deletion strains, locus YJL134W, strain LCB3, active compounds read low 0.924 | S. cerevisiae deletion strains, locus YJL187C, strain SWE1 (second series), active compounds read low 0.394 | S. cerevisiae deletion strains, locus YJR043C, strain POL32, active compounds read low 0.709 | S. cerevisiae deletion strains, locus YKL009W, strain mrt4, active compounds read low 0.859 | S. cerevisiae deletion strains, locus YKL085W, strain MDH1 (second series), active compounds read low 0.799 | S. cerevisiae deletion strains, locus YKL085W, strain MDH1, active compounds read low 0.799 | S. cerevisiae deletion strains, locus YKR001C, strain vps1, active compounds read low 0.567 | S. cerevisiae deletion strains, locus YLR039C, strain RIC1, active compounds read low 0.506 | S. cerevisiae deletion strains, locus YLR058C, strain SHM2, active compounds read low 0.311 | S. cerevisiae deletion strains, locus YLR268W, strain sec22, active compounds read low 0.789 | S. cerevisiae deletion strains, locus YLR371W, strain rom2, active compounds read low 0.715 | S. cerevisiae deletion strains, locus YLR418C, strain cdc73, active compounds read low 0.534 | S. cerevisiae deletion strains, locus YML016C, strain PPZ1, active compounds read low 0.829 | S. cerevisiae deletion strains, locus YML032C, strain rad52, active compounds read low 0.746 | S. cerevisiae deletion strains, locus YML124C, strain tub3, active compounds read low 0.885 | S. cerevisiae deletion strains, locus YMR058W, strain fet3, active compounds read low 0.682 | S. cerevisiae deletion strains, locus YMR223W, strain ubp8, active compounds read low 0.783 | S. cerevisiae deletion strains, locus YMR263W, strain SAP30, active compounds read low 0.774 | S. cerevisiae deletion strains, locus YMR307W, strain GAS1, active compounds read low 0.57 | S. cerevisiae deletion strains, locus YNL067W, strain RPL9B, active compounds read low 0.842 | S. cerevisiae deletion strains, locus YNL233W, strain BNI4, active compounds read low 0.792 | S. cerevisiae deletion strains, locus YNL250W, strain rad50, active compounds read low 0.824 | S. cerevisiae deletion strains, locus YNL271C, strain bni1, active compounds read low 0.646 | S. cerevisiae deletion strains, locus YNL298W, strain CLA4, active compounds read low 0.766 | S. cerevisiae deletion strains, locus YNL307C, strain MCK1, active compounds read low 0.714 | S. cerevisiae deletion strains, locus YNR052C, strain pop2, active compounds read low 0.65 | S. cerevisiae deletion strains, locus YOL147C, strain pex11, active compounds read low 0.588 | S. cerevisiae deletion strains, locus YOR061W, strain CKA2, active compounds read low 0.869 | S. cerevisiae deletion strains, locus YOR069W, strain VPS5, active compounds read low 0.848 | S. cerevisiae deletion strains, locus YOR136W, strain idh2, active compounds read low 0.905 | S. cerevisiae deletion strains, locus YOR144C, strain elg1, active compounds read low 0.686 | S. cerevisiae deletion strains, locus YOR184W, strain ser1, active compounds read low 0.669 | S. cerevisiae deletion strains, locus YPL055C, strain LGE1, active compounds read low 0.744 | S. cerevisiae deletion strains, locus YPL241C, strain CIN2, active compounds read low 0.911 | S. cerevisiae deletion strains, locus YPR163C, strain tif3, active compounds read low 0.643 | S. cerevisiae deletion strains, locus YPR167C, strain met16, active compounds read low 0.815 | S. cerevisiae deletion strains, strain wtn01, active compounds read low 0.767 | S. cerevisiae strains, strain wild type, active compounds read low 0.772
inactive: S. cerevisiae deletion strains, locus YAL021C, strain ccr4, active compounds read low 0.977 | S. cerevisiae deletion strains, locus YAL026C, strain drs2, active compounds read low 0.927 | S. cerevisiae deletion strains, locus YAL030W, strain snc1, active compounds read low 0.99 | S. cerevisiae deletion strains, locus YBL061C, strain skt5, active compounds read low 0.978 | S. cerevisiae deletion strains, locus YBR009C, strain hhf1, active compounds read low 0.946 | S. cerevisiae deletion strains, locus YBR021W, strain FUR4, active compounds read low 0.859 | S. cerevisiae deletion strains, locus YBR023C, strain chs3, active compounds read low 0.967 | S. cerevisiae deletion strains, locus YBR171W, strain sec66, active compounds read low 1.01 | S. cerevisiae deletion strains, locus YBR231C, strain swc5, active compounds read low 0.965 | S. cerevisiae deletion strains, locus YBR279W, strain paf1, active compounds read low 1 | S. cerevisiae deletion strains, locus YCL011C, strain gbp2, active compounds read low 0.969 | S. cerevisiae deletion strains, locus YCL016C, strain dcc1, active compounds read low 0.983 | S. cerevisiae deletion strains, locus YCL061C, strain MRC1, active compounds read low 0.961 | S. cerevisiae deletion strains, locus YCL069W, strain vba3, active compounds read low 1 | S. cerevisiae deletion strains, locus YCR088W, strain abp1, active compounds read low 1.01 | S. cerevisiae deletion strains, locus YDL005C, strain med2, active compounds read low 1.04 | S. cerevisiae deletion strains, locus YDL040C, strain nat1, active compounds read low 1.01 | S. cerevisiae deletion strains, locus YDR001C, strain nth1, active compounds read low 1.01 | S. cerevisiae deletion strains, locus YDR069C, strain doa4, active compounds read low 0.903 | S. cerevisiae deletion strains, locus YDR159W, strain sac3, active compounds read low 1.08 | S. cerevisiae deletion strains, locus YDR195W, strain ref2 1.03 | S. cerevisiae deletion strains, locus YDR297W, strain sur2, active compounds read low 0.977 | S. cerevisiae deletion strains, locus YDR334W, strain swr1, active compounds read low 0.995 | S. cerevisiae deletion strains, locus YDR335W, strain msn5, active compounds read low 0.993 | S. cerevisiae deletion strains, locus YDR392W, strain spt3, active compounds read low 0.913 | S. cerevisiae deletion strains, locus YEL003W, strain gim4, active compounds read low 0.971 | S. cerevisiae deletion strains, locus YEL037C, strain rad23, active compounds read low 0.981 | S. cerevisiae deletion strains, locus YEL061C, strain CIN8 (second series), active compounds read low 1.02 | S. cerevisiae deletion strains, locus YER015W, strain faa2, active compounds read low 0.979 | S. cerevisiae deletion strains, locus YER016W, strain bim1, active compounds read low 1.01 | S. cerevisiae deletion strains, locus YER111C, strain swi4, active compounds read low 0.963 | S. cerevisiae deletion strains, locus YER155C, strain BEM2 (second series), active compounds read low 0.982 | S. cerevisiae deletion strains, locus YER167W, strain BCK2, active compounds read low 0.911 | S. cerevisiae deletion strains, locus YFR010W, strain ubp6, active compounds read low 0.937 | S. cerevisiae deletion strains, locus YGL167C, strain pmr1, active compounds read low 1.01 | S. cerevisiae deletion strains, locus YGL173C, strain kem1, active compounds read low 0.991 | S. cerevisiae deletion strains, locus YGL227W, strain vid30, active compounds read low 1.02 | S. cerevisiae deletion strains, locus YGL240W, strain doc1, active compounds read low 0.935 | S. cerevisiae deletion strains, locus YGL253W, strain hxk2, active compounds read low 0.972 | S. cerevisiae deletion strains, locus YHR013C, strain ard1, active compounds read low 0.992 | S. cerevisiae deletion strains, locus YHR027C, strain rpn1, active compounds read low 0.998 | S. cerevisiae deletion strains, locus YHR094C, strain hxt1, active compounds read low 0.936 | S. cerevisiae deletion strains, locus YHR142W, strain chs7, active compounds read low 0.946 | S. cerevisiae deletion strains, locus YIL073C, strain SPO22, active compounds read low 0.76 | S. cerevisiae deletion strains, locus YJL092W, strain hpr5, active compounds read low 0.993 | S. cerevisiae deletion strains, locus YJL095W, strain BCK1 (second series), active compounds read low 0.996 | S. cerevisiae deletion strains, locus YJL115W, strain asf1, active compounds read low 1.02 | S. cerevisiae deletion strains, locus YJL129C, strain trk1, active compounds read low 1 | S. cerevisiae deletion strains, locus YJL154C, strain vps35, active compounds read low 1.02 | S. cerevisiae deletion strains, locus YJL164C, strain tpk1, active compounds read low 0.934 | S. cerevisiae deletion strains, locus YJL166W, strain qcr8, active compounds read low 0.966 | S. cerevisiae deletion strains, locus YJL168C, strain set2, active compounds read low 0.973 | S. cerevisiae deletion strains, locus YJL187C, strain SWE1, active compounds read low 0.992 | S. cerevisiae deletion strains, locus YJR075W, strain HOC1, active compounds read low 0.884 | S. cerevisiae deletion strains, locus YKL068W, active compounds read low 0.951 | S. cerevisiae deletion strains, locus YKL160W, strain elf1, active compounds read low 0.974 | S. cerevisiae deletion strains, locus YKL190W, strain CNB1, active compounds read low 0.929 | S. cerevisiae deletion strains, locus YKR026C, strain gcn3, active compounds read low 1 | S. cerevisiae deletion strains, locus YKR091W, strain srl3, active compounds read low 1.01 | S. cerevisiae deletion strains, locus YLL001W, strain dnm1, active compounds read low 0.965 | S. cerevisiae deletion strains, locus YLL026W, active compounds read low 1 | S. cerevisiae deletion strains, locus YLL041C, strain sdh2, active compounds read low 1.01 | S. cerevisiae deletion strains, locus YLR027C, strain aat2, active compounds read low 1 | S. cerevisiae deletion strains, locus YLR102C, strain apc9, active compounds read low 0.953 | S. cerevisiae deletion strains, locus YLR221C, strain rsa3, active compounds read low 0.923 | S. cerevisiae deletion strains, locus YLR258W, strain gsy2, active compounds read low 0.982 | S. cerevisiae deletion strains, locus YLR262C, strain YPT6 (second series), active compounds read low 0.915 | S. cerevisiae deletion strains, locus YLR262C, strain YPT6, active compounds read low 0.606 | S. cerevisiae deletion strains, locus YLR320W, strain mms22, active compounds read low 0.98 | S. cerevisiae deletion strains, locus YLR342W, strain FKS1, active compounds read low 0.976 | S. cerevisiae deletion strains, locus YLR357W, strain rsc2, active compounds read low 0.881 | S. cerevisiae deletion strains, locus YLR370C, strain arc18, active compounds read low 1.01 | S. cerevisiae deletion strains, locus YLR384C, strain iki3, active compounds read low 1.02 | S. cerevisiae deletion strains, locus YML120C, strain ndi1, active compounds read low 0.963 | S. cerevisiae deletion strains, locus YMR078C, strain ctf18, active compounds read low 0.964 | S. cerevisiae deletion strains, locus YMR125W, strain sto1, active compounds read low 0.997 | S. cerevisiae deletion strains, locus YMR129W, active compounds read low 1.02 | S. cerevisiae deletion strains, locus YMR205C, strain PFK2, active compounds read low 1.02 | S. cerevisiae deletion strains, locus YMR231W, strain pep5, active compounds read low 1 | S. cerevisiae deletion strains, locus YNL071W, strain lat1, active compounds read low 1.01 | S. cerevisiae deletion strains, locus YNL209W, strain ssb2, active compounds read low 0.936 | S. cerevisiae deletion strains, locus YNL248C, strain rpa49, active compounds read low 0.989 | S. cerevisiae deletion strains, locus YNL322C, strain KRE1 (second series), active compounds read low 1.01 | S. cerevisiae deletion strains, locus YNR049C, strain mso1, active compounds read low 1.01 | S. cerevisiae deletion strains, locus YOL012C, strain htz1 0.305 | S. cerevisiae deletion strains, locus YOR001W, strain rrp6, active compounds read low 0.964 | S. cerevisiae deletion strains, locus YOR070C, strain gyp1, active compounds read low 1.01 | S. cerevisiae deletion strains, locus YOR080W, strain dia2, active compounds read low 1 | S. cerevisiae deletion strains, locus YOR083W, strain WHI5, active compounds read low 0.938 | S. cerevisiae deletion strains, locus YOR106W, strain vam3, active compounds read low 0.924 | S. cerevisiae deletion strains, locus YOR265W, strain rbl2, active compounds read low 1.01 | S. cerevisiae deletion strains, locus YOR270C, strain vph1, active compounds read low 0.912 | S. cerevisiae deletion strains, locus YOR290C, strain snf2, active compounds read low 0.886 | S. cerevisiae deletion strains, locus YOR316C, strain cot1, active compounds read low 0.979 | S. cerevisiae deletion strains, locus YPL051W, strain arl3, active compounds read low 0.947 | S. cerevisiae deletion strains, locus YPL078C, strain atp4, active compounds read low 0.967 | S. cerevisiae deletion strains, locus YPL106C, strain sse1, active compounds read low 1.03 | S. cerevisiae deletion strains, locus YPL240C, strain hsp82, active compounds read low 0.996 | S. cerevisiae deletion strains, locus YPR119W, strain clb2, active compounds read low 0.992 | S. cerevisiae deletion strains, locus YPR141C, strain kar3, active compounds read low 0.99
